esBAF inh: SWI/SNF esBAF complex inhibition | mouse ES cells, Bmi1-luciferase knock-in reporter, 24 h; 100% = twice the neutral-well signal | reporter increase, % at 12.5 µM | AID 602393 | hit rate 2% among 350,000; in the data active = activation above about 40%; inconclusive = no clear call, values can overlap the other calls;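 also: a rise in the Bmi1 reporter signal indicates esBAF inhibition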
MITF TRPM1 HTS: activators of MITF-driven TRPM1 promoter activity in SK-MEL-5 cells. SK-MEL-5 TRPM1-promoter luciferase, 24 h; % of positive control, neutral wells = 0. hit rate 0.75% among 300,000. activation, % at 12.5 µM;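 active = mean activation of at least 80% with every replicate also reaching 80%; inconclusive = mean reaches 80% but some replicate falls short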
AF4-AF9 inh: MLL-AF4/AF9 protein interaction inhibition; P42568; AlphaScreen, biotin-AF4 peptide binding to FLAG-AF9; inhibition, % at 10 µM; hit rate 0.47% among 350,000;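 active = every replicate reaching a set inhibition limit, whatever the replicate mean, cut at about 25% in these data; inconclusive = mean inhibition reaches that limit but some replicates miss it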
Target sequence (P42568 whole entry, looked up): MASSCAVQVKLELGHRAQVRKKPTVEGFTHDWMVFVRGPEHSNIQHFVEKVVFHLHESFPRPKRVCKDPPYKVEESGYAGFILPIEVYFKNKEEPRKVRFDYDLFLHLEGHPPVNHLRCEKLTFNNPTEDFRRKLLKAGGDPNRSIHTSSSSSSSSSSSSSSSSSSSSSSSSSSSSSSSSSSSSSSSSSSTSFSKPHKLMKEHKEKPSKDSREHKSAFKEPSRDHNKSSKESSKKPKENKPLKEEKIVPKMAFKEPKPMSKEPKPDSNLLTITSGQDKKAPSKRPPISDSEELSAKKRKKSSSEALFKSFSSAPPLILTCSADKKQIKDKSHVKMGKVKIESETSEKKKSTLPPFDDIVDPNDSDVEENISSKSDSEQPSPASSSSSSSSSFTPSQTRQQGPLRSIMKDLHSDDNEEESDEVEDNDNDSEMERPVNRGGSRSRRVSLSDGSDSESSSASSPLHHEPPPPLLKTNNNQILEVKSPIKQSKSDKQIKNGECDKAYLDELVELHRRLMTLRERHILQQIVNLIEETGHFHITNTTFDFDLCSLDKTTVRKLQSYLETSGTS
SMARCA2 act: increases SMARCA2 function in MMTV reporter cells; MG213 cells, MMTV-luciferase reporter, dexamethasone, overnight; activation, % at 9.1 µM; hit rate 1% among 370,000; in the data active = activation above about 7.8%
Wnt act: activates Wnt/beta-catenin signaling in a reporter cell assay | activator, plate reader | hit rate 1.2% among 300,000 | AID 743398 | activation, % at 9.35 µM; in the data active = activation above about 30%, passing the limit was not always enough; inconclusive = no clear call, values can overlap the other calls
FGF22 binding: FGF22 (human) thermal shift binding; Q9HCT0; activity (Tm shift, normalised), % at 9.99 µM; recombinant FGF22 thermal shift, SYPRO orange fluorescence; percent of sucrose octasulfate shift, DMSO zero; hit rate 1.5% among 340,000;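 active = mean Tm shift, scaled 0 neutral to 100 positive control, at about 1.3% or above, every replicate too, limit read from the data; inconclusive = no clear call, values can overlap the other calls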
Target sequence (Q9HCT0 whole entry, looked up): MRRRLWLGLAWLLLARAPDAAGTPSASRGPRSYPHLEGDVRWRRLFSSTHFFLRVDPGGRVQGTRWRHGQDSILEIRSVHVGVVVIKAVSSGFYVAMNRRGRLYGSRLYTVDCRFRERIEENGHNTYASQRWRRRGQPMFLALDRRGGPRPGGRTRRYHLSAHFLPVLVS
Large screens that a line does not name were inactive. This is a sample that favours compounds with a hit; in the whole collection about 4.3% have one here.

Oc1[nH]c2ccccc2c1C=Nc1ccc2c(c1)OCO2	esBAF inh 57, MITF TRPM1 HTS inconclusive, Wnt act 39 (no result: AF4-AF9 inh, FGF22 binding)
CCn1c(Cc2cccs2)nnc1SCC(=O)c1ccc(Cl)cc1	none (no result: esBAF inh, MITF TRPM1 HTS, AF4-AF9 inh, Wnt act, FGF22 binding)
COC(=O)c1ccc(OS(=O)(=O)N(C)C)cc1	esBAF inh 49
OCCC1CN(Cc2cccc3nccnc23)CCN1Cc1ccc(F)c(F)c1 (stereo unspecified)	FGF22 binding 43.6 (no result: esBAF inh)
COc1cccc(-c2nc3ccccc3s2)c1	none (no result: esBAF inh, AF4-AF9 inh, Wnt act, FGF22 binding)
CC(C)C(=O)Nc1ccc2c(c1)C(=O)N(C)[C@H]1CC[C@@H](CC(=O)NCc3ccc(F)cc3)O[C@@H]1CO2	none (no result: MITF TRPM1 HTS, SMARCA2 act, Wnt act)
C[C@@H]1CCCCO[C@H](CN(C)C(=O)Nc2ccc3c(c2)OCO3)[C@H](C)CN([C@H](C)CO)C(=O)c2cc(NC(=O)c3ccncc3)ccc2O1	none (no result: MITF TRPM1 HTS, SMARCA2 act, Wnt act)
CCN(c1ccccc1)S(=O)(=O)c1ccc(Cl)c(NC(=O)COC(=O)c2ccc(O)cc2)c1	none (no result: esBAF inh, AF4-AF9 inh, FGF22 binding)
C[C@@H]1CN([C@@H](C)CO)C(=O)c2cc(NC(=O)NC3CCCCC3)ccc2O[C@@H]1CN(C)Cc1ccccc1	none (no result: MITF TRPM1 HTS, SMARCA2 act, Wnt act)
Cc1cc(Cl)ccc1OCC(=O)OCC(=O)Nc1ccc(Cl)cn1	none (no result: MITF TRPM1 HTS)
CCCNC(=O)Nc1ccc2c(c1)C(=O)N(C)C[C@@H](OC)[C@H](C)CN(C(=O)C1CCOCC1)[C@H](C)CO2	none (no result: MITF TRPM1 HTS, SMARCA2 act, Wnt act)
Cc1ccc(S(=O)(=O)N2CCN(c3nc(CN4CCCC4)nc4sc(C)c(C)c34)CC2)cc1	none
O=C(N=Nc1c(O)[nH]c2ccc(Br)cc12)c1ccccc1-n1cccc1	none
COc1c(OC(C)=O)ccc(/C=N\NC(=O)c2ccc(Br)cc2)c1[N+](=O)[O-]	FGF22 binding 45.3
COc1ccc(S(=O)(=O)Nc2ccc3c(c2)C(=O)N([C@@H](C)CO)C[C@@H](C)[C@H](CN(C)C(=O)Nc2ccc(C(F)(F)F)cc2)O3)cc1	none (no result: MITF TRPM1 HTS, SMARCA2 act, Wnt act)
CCc1ccc(O)c(-c2cc(C(=O)Nc3cccnc3)[nH]n2)c1	esBAF inh 56, MITF TRPM1 HTS 109, Wnt act inconclusive
CCCn1nnc2ccccc2c1=O	none (no result: MITF TRPM1 HTS, AF4-AF9 inh, FGF22 binding)
O=C(NCC1CCCO1)c1cc(-c2ccccc2F)no1 (stereo unspecified)	esBAF inh 57
Cc1ccc(Sc2c(O)c3ccccc3n(C)c2=O)cc1	none
COc1ccc(S(=O)(=O)Nc2ccc3c(c2)C(=O)N([C@H](C)CO)C[C@H](C)[C@H](CN(C)S(=O)(=O)c2ccc(C)cc2)OCCCC[C@H](C)O3)cc1	none (no result: MITF TRPM1 HTS, SMARCA2 act, Wnt act)
CC1Cc2ccccc2N1C(=O)c1ccc(Br)o1 (stereo unspecified)	esBAF inh 92 (no result: MITF TRPM1 HTS)
CN1C(=O)CSc2ccc(NC(=O)Nc3ccccn3)cc21	MITF TRPM1 HTS 143.1 (no result: esBAF inh)
Brc1cccc(-c2nc3ccc(Br)cn3c2Cc2ccsc2)c1	esBAF inh 63 (no result: MITF TRPM1 HTS)
CC(=O)c1ccc(OCc2cc(C(=O)NCCn3nc(C)cc3C)no2)cc1	esBAF inh 43.9
C=C1C(=O)C=C[C@]2(C)C[C@@H]3OC(=O)[C@](C)(O)[C@H]3C[C@@H]12	Wnt act 43
Cc1nc(-c2ccc(NC(=O)CC(C)C)cc2)cs1	MITF TRPM1 HTS 92, Wnt act 37 (no result: esBAF inh, AF4-AF9 inh, FGF22 binding)
COC(=O)C1CN(Cc2cn(Cc3ccccc3)nn2)CCS(=O)(=O)N1Cc1ccccc1 (stereo unspecified)	none (no result: esBAF inh, MITF TRPM1 HTS, AF4-AF9 inh, Wnt act, FGF22 binding)
O=C(OCc1cn([C@H]2CN(Cc3cccs3)[C@@H](c3ccccc3)C[C@@H]2O)nn1)c1ccccc1	none (no result: MITF TRPM1 HTS)
COc1ccc2oc3ccccc3c(=O)c2c1	esBAF inh 47.7, Wnt act 33.3
O=C(COc1ccc(S(=O)(=O)N2CCOCC2)cc1Cl)NC1CCCCC1	none
COc1ccccc1N1CCN(/N=C/c2cccc(O)c2)CC1	FGF22 binding 43.9 (no result: esBAF inh)
O=C(C[C@@H]1CC[C@H]2[C@@H](COC[C@@H](O)CN2C(=O)c2ccc(F)cc2)O1)Nc1ccc(-c2ccccc2)cc1	none (no result: MITF TRPM1 HTS, SMARCA2 act, Wnt act)
CC1C(=O)N(Cc2cn(CCC3OCCCO3)nn2)CCS(=O)(=O)N1Cc1ccc(-c2ccc(Cl)cc2)cc1 (stereo unspecified)	FGF22 binding 44.2 (no result: MITF TRPM1 HTS)
CCCN1C[C@@H](C)[C@@H](OC)CN(C)C(=O)c2ccc(NC(=O)C3CCOCC3)cc2OC[C@@H]1C	none (no result: MITF TRPM1 HTS, SMARCA2 act, Wnt act, FGF22 binding)
C[C@@H]1CN([C@@H](C)CO)C(=O)c2cc(NS(C)(=O)=O)ccc2O[C@H]1CN(C)C(=O)Nc1cccc2ccccc12	none (no result: MITF TRPM1 HTS, SMARCA2 act, Wnt act)
Cc1ccccc1C(=O)NC(=S)Nc1ccccc1C(=O)O	none
C[C@@H]1CN([C@@H](C)CO)C(=O)c2cc(NS(C)(=O)=O)ccc2O[C@@H](C)CCCCO[C@@H]1CN(C)C(=O)Nc1ccccc1	none (no result: MITF TRPM1 HTS, SMARCA2 act, Wnt act)
[O-][n+]1ccc(C2CC2)cc1	Wnt act 39 (no result: MITF TRPM1 HTS, AF4-AF9 inh, FGF22 binding)
O=C(O)C1CC(c2ccccc2)=Nc2ccccc2S1 (stereo unspecified)	esBAF inh 52
CCn1ccc(C(=O)Nc2ccccc2Cl)n1	MITF TRPM1 HTS 85 (no result: esBAF inh, Wnt act)
O=C(NCC1CC1)c1ccc2c3n(nc2c1)-c1ccc(Cl)cc1CO3	esBAF inh 44
COCC(=O)Nc1ccc2c(c1)C(=O)N(C)C[C@H](OC)[C@H](C)CN(CCC(F)(F)F)[C@@H](C)CO2	none (no result: MITF TRPM1 HTS, SMARCA2 act, Wnt act)
CCOc1ccc(/C=N/n2cc(-c3ccccc3)[nH]c2=S)cc1	esBAF inh 44.8
O=C(C[C@H]1CC[C@@H]2[C@H](COC[C@@H](O)CN2Cc2cc(F)cc(F)c2)O1)Nc1nccs1	none (no result: MITF TRPM1 HTS, SMARCA2 act, Wnt act)
COc1cc(/C=N\Nc2nc3ccccc3o2)cc(OC)c1OC	esBAF inh 51, Wnt act inconclusive (no result: AF4-AF9 inh, FGF22 binding)
COc1ccc(N(C(=O)Cn2cnc3ccccc32)C(C(=O)NC2CCCCC2)c2ccccc2)cc1 (stereo unspecified)	Wnt act 56.0 (no result: AF4-AF9 inh, FGF22 binding)
Cc1cc(Br)ccc1SCC(=O)OCC(=O)NC1CCCC1	none
N#C[C@@H]1[C@@H](c2ccc(-c3cccc(F)c3)cc2)[C@@H](CO)N1C(=O)c1cccnc1	none (no result: MITF TRPM1 HTS, SMARCA2 act, Wnt act)
CCCCCCn1cc(C(=O)OCC)c(=O)c2cc(F)c(F)cc21	none (no result: MITF TRPM1 HTS)
Oc1ccccc1/C=N/Nc1cccc2cccnc12	esBAF inh 49.8, Wnt act 67.2 (no result: MITF TRPM1 HTS, AF4-AF9 inh, FGF22 binding)
CCOc1ccc(C(=O)NCC(=O)OCC(=O)N2CCCC2)cc1	FGF22 binding 43.5 (no result: esBAF inh)
Cc1ccc(S(=O)(=O)N2CCOCC2)cc1NC(=O)CSc1nnc2n1CCCCC2	none
COC(=O)C(Cc1c[nH]c2ccccc12)NC(=O)c1cncc(Br)c1 (stereo unspecified)	none
Cc1ccc(/C=N/N=C/c2ccc(C)cc2)cc1	esBAF inh 56.9
S=C(NCc1ccc2c(c1)OCO2)Nc1ccc2nsnc2c1	esBAF inh 56
COc1cccc(NC(=O)N(C)C[C@H]2Oc3cc(C#CC4(O)CCCC4)ccc3S(=O)(=O)N([C@H](C)CO)C[C@H]2C)c1	none (no result: MITF TRPM1 HTS, SMARCA2 act, Wnt act)
CN(C)/C=C/C(=O)/C=C/c1ccc(Cl)cc1Cl	MITF TRPM1 HTS 92, Wnt act inconclusive (no result: esBAF inh)
Cc1ccc(NC(=O)Nc2cccc3ccccc23)cc1	none
O=C(C[C@@H]1C=C[C@H](NC(=O)NC2CCCCC2)[C@H](CO)O1)NCc1ccc(F)cc1	none (no result: MITF TRPM1 HTS, SMARCA2 act, Wnt act)
CN(C)CC(=O)Nc1ccc2c(c1)[C@@H]1C[C@H](CC(=O)NCc3ccccc3F)O[C@H](CO)[C@@H]1O2	none (no result: MITF TRPM1 HTS, AF4-AF9 inh, SMARCA2 act, Wnt act)
